{"source": "PubChem BioAssay (Tox21)", "note": "Inconclusive results are not listed. Where a call stands in place of a potency, no number is given. The source made the active and inactive calls. Calls come from the whole dose curve."}
{"test": "cAMP Responsive Elements (CRE) small molecule agonists, cell-based qHTS assay (AID 1963590)", "conditions": "CRE-bla HEK293T, beta-lactamase FRET ratio, 3 h; series mostly up to 92.4 µM; activation: at the top concentration", "text": "U.S. Tox21 Program National Center for Advancing Translational Sciences [NCATS] Division of Preclinical Innovation [DPI] U.S. Environmental Protection Agency [EPA] National Institutes of Environmental Health Sciences [NIEHS] National Toxicology Program [NTP] U.S. Food and Drug Administration [FDA] Tox21 Assay Overview: CREB (cyclic-AMP Responsive Element Binding Protein) is a cellular transcription factor. It binds to certain DNA sequences called cAMP Responsive Elements (CRE) and regulates the transcription of the genes. […] This cell line can be used to find agonists/antagonists of the cyclic AMP signaling pathway. The activation of the report gene under culture conditions can be detected by fluorescence intensity. This cell line has been used to screen the Tox21 10K compound library to identify agonists that induce oxidative stress.\nTox21 Assay Protocol Summary: CRE-bla Hek 293T cells were suspended in assay medium (DMEM containing 10% dialyzed FBS, 0.1 mM NEAA, 1 mM sodium pyruvate and 25 mM HEPES) and dispensed at 2,000 cells/5 uL /well into 1536-well black wall/clear bottom plates using a Multidrop Combi (ThermoFisher Scientific, Waltham, MA) dispenser. After the assay plates were incubated at 37 C/5% CO2 for 18 hrs, 23 nL of compounds dissolved in DMSO, positive controls or DMSO only was transferred to the assay plate by a pintool workstation (Kalypsys, San Diego, CA). After the plates were incubated at 37 C/5% CO2 for 3 hrs, 1 uL of LiveBLAzer B/G FRET substrate (Invitrogen, Carlsbad, CA) was added to each well using Bioraptr Flying Reagent Dispenser (FRD, Aurora Discovery, San Diego, CA). The plates were incubated at room temperature for 2 h."}
{"smiles": "Nc1c(Cl)cc([N+](=O)[O-])cc1Cl", "Potency": "inactive"}
{"smiles": "[O-][Cl+]O", "activation": "0.967% (inactive)"}
{"smiles": "CC(O)CN1CCN(CC(=O)[O-])CCN(CC(=O)[O-])CCN(CC(=O)[O-])CC1.[Gd+3]", "note": "(stereo not given)", "activation": "-1.95% [at 42.5 µM] (inactive)"}
{"smiles": "Oc1ccc(Cl)cc1", "Potency": "inactive"}
{"smiles": "[O]=[Cr][O][Cr]=[O]", "activation": "-0.743% (inactive)"}
{"smiles": "O=C(O)C(F)(F)C(F)(F)C(F)(F)C(F)(F)C(F)(F)C(F)(F)C(F)(F)C(F)(F)C(F)(F)C(F)(F)F", "activation": "2.34% (inactive)"}
{"smiles": "CCCCC(CC)COC(=O)Cl", "note": "(stereo not given)", "Potency": "inactive"}
{"smiles": "Nc1nc(N)nc(Cl)n1", "activation": "-0.575% (inactive)"}
{"smiles": "CCCCOC(=O)c1ccccc1C(=O)OCc1ccccc1", "Potency": "inactive"}
{"smiles": "C=CC#N", "Potency": "inactive"}
{"smiles": "CC(Br)C(=O)O", "note": "(stereo not given)", "Potency": "inactive"}
{"smiles": "COP(=S)(OC)Oc1ccc(SC)c(C)c1", "Potency": "inactive"}
{"smiles": "Cc1coc2c1CCC(C)C2", "note": "(stereo not given)", "activation": "0.0034% (inactive)"}
{"smiles": "CCCC[N+]1(C)CCCC1", "Potency": "inactive"}
{"smiles": "CCOP(OCC)OCC", "Potency": "inactive"}
{"smiles": "NC(=O)c1cc([N+](=O)[O-])cc([N+](=O)[O-])c1", "activation": "-0.474% [at 42.5 µM] (inactive)"}
{"smiles": "CN(C)C(=S)S", "Potency": "inactive"}
{"smiles": "CCOc1nc(F)cc2nc(S(=O)(=O)Nc3c(Cl)cccc3Cl)nn12", "activation": "-1.46% (inactive)"}
{"smiles": "C=CCN=C=S", "Potency": "inactive"}
{"smiles": "N[C@@H](Cc1ccc(N(CCCl)CCCl)cc1)C(=O)O", "Potency": "inactive"}
{"smiles": "CC(C)=CC1C(C(=O)OCc2cccc(Oc3ccccc3)c2)C1(C)C", "note": "(stereo not given)", "Potency": "inactive"}
{"smiles": "O=C(CCl)CCl", "Potency": "inactive"}
{"smiles": "Cc1cnc[nH]1", "activation": "-0.147% (inactive)"}
{"smiles": "CNC(=O)O/N=C/C(C)(C)S(C)=O", "note": "(stereo not given)", "Potency": "inactive"}
{"smiles": "Clc1ccc(C2(Cn3cncn3)OCCO2)c(Cl)c1", "activation": "0.586% (inactive)"}
{"smiles": "C=C1CC[C@@]2(O)[C@H]3Cc4ccc(O)c5c4[C@@]2(CCN3CC2CC2)[C@H]1O5", "activation": "-0.352% [at 42.5 µM] (inactive)"}
{"smiles": "CCC[CH2][Sn]([Cl])([Cl])[Cl]", "Potency": "inactive"}
{"smiles": "C=CCc1ccc2c(c1)OCO2", "Potency": "inactive"}
{"smiles": "CCOC(=S)S", "Potency": "inactive"}
{"smiles": "CCCCCCCCOC(=O)c1ccc(C(=O)OCCCCCCCC)c(C(=O)OCCCCCCCC)c1", "activation": "1.55% (inactive)"}
{"smiles": "C(=NC1CCCCC1)=NC1CCCCC1", "Potency": "inactive"}
{"smiles": "CCCCC1C(=O)NC(=O)N(C2CCCCC2)C1=O", "note": "(stereo not given)", "activation": "0.0138% [at 42.5 µM] (inactive)"}
{"smiles": "COP(=O)(CCC(=O)NCO)OC", "activation": "-0.403% (inactive)"}
{"smiles": "CC(C)(OOC(C)(C)c1ccccc1)c1ccccc1", "Potency": "inactive"}
{"smiles": "O=C(O)Cc1ccccc1", "Potency": "inactive"}
{"smiles": "Cc1ccc(C(=O)Cl)cc1", "activation": "0.937% (inactive)"}
{"smiles": "Cc1ccc(N)cc1N", "Potency": "inactive"}
{"smiles": "Nc1cccc2ccccc12", "Potency": "inactive"}
{"smiles": "CNC(=O)Oc1cccc2c1OC(C)(C)C2", "Potency": "inactive"}
{"smiles": "Cc1ccc(N)cc1C", "activation": "-1.88% (inactive)"}
